Experimental data as given in PubChem BioAssay (Tox21).
Unmarked numbers belong to inactive results. A call without a number means that no potency is given here. The source made the active and inactive calls. Calls come from the whole dose curve; as a rule, active = well fitted curve in the direction sought with a large enough effect in the repeat runs; inconclusive = weak or mixed curves; inactive = flat fitted curve, though single readings scatter.

assay: qHTS assay to test for compound auto fluorescence at 535 nm (green) in HEK293 cell free culture (AID 720682); conditions: cell-free medium, green autofluorescence 485/535 nm; series mostly up to 91.3 µM
How it was run: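 Steps: dispense DMEM/10% FBS into empty wells; pin in compound or DMSO; measure fluorescence at 485/535 nm. Values are fluorescein equivalents.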

Compound | Potency | activity change
C=C(c1ccc(C(=O)O)cc1)c1cc2c(cc1C)C(C)(C)CCC2(C)C | inactive | –
CN1[C@@H]2CC[C@@H]1CC(OC(=O)C(CO)c1ccccc1)C2 (stereo partly drawn) | inactive | –
CN(C)c1ccc(N=Nc2ccccc2C(=O)O)cc1 | inactive | –
O=C1c2c(O)ccc(O)c2C(=O)c2c(NCCNCCO)ccc(NCCNCCO)c21 | – | -0.248% [at 18.6 µM, active compounds read high]
CCCCCCCC/C=C\CCCCCCCC(=O)N(C)CC(=O)O | inactive | –
Clc1ccc(C(Cn2ccnc2)OCc2ccsc2Cl)c(Cl)c1 (stereo not drawn) | inactive | –
CCCCOc1ccc(C(=O)CCN2CCCCC2)cc1 | – | -0.0432% [at 18.6 µM, active compounds read high]
COc1ccc2sc(C(=O)Nc3nnn[nH]3)c(OC(C)C)c2c1 | inactive | –
Cc1c(-c2ccc(O)cc2)n(Cc2ccc(OCCN3CCCCCC3)cc2)c2ccc(O)cc12 | inactive | –
CN(C)c1ccc(N=NS(=O)(=O)O)cc1 | inactive | –
c1cc(OCC2CO2)cc(OCC2CO2)c1 (stereo not drawn) | inactive | –
Cc1cc2c(C(C)C)c(O)c(O)c(C=O)c2c(O)c1-c1c(C)cc2c(C(C)C)c(O)c(O)c(C=O)c2c1O | inactive | –
C=C[C@](C)(O)CC[C@@H]1[C@@]2(C)CCCC(C)(C)[C@@H]2CC[C@@]1(C)O | inactive | –
CC(=O)OC(OC(C)=O)c1ccc([N+](=O)[O-])o1 | inactive | –
COC(=O)C1=C(C)NC(C)=C(C(=O)OCCCN2CCC(c3ccccc3)(c3ccccc3)CC2)C1c1cccc([N+](=O)[O-])c1 (stereo not drawn) | inactive | –
CC=O | inactive | –
CCN(CC)CCOc1ccc(C(O)(Cc2ccc(Cl)cc2)c2ccc(C)cc2)cc1 (stereo not drawn) | inactive | –
N#CSCSc1nc2ccccc2s1 | inactive | –
S=C(SSSSSSC(=S)N1CCCCC1)N1CCCCC1 | – | -0.0539% [at 18.6 µM, active compounds read high]

Compound | Potency | activity change
Cc1cc(Nc2ccc(O)cc2)ccc1N | inactive | –
CCCCCCOc1cc(C)c(O)c(C)c1C | inactive | –
NC(=O)c1nc(-c2cccc(-c3cc(F)ccc3OCC(F)(F)C(F)(F)F)c2)n[nH]1 | inactive | –
COC(=O)[C@]1(C)CCC[C@@]2(C)[C@H]1CC=C1C=C(C(C)C)CC[C@@H]12 | inactive | –
O=C1NC2CCCCN2C12CCN(CCCN1c3ccccc3CCc3ccc(Cl)cc31)CC2 (stereo not drawn) | inactive | –
NCCCC(O)(P(=O)(O)O)P(=O)(O)O | inactive | –
Oc1ccc(-c2ccc(O)cc2)cc1 | inactive | –
CNCC[C@H](Oc1cccc2ccccc12)c1cccs1 | inactive | –
SCCCCCCCCS | inactive | –
NC(=O)C(=O)N/N=C/c1ccc([N+](=O)[O-])o1 | inactive | –
C[C@]12CC[C@H]3C(=CCc4cc(O)ccc43)[C@@H]1CCC2=O | inactive | –
CN1[C@@H]2CC[C@H]1CC(OC(=O)C(CO)c1ccccc1)C2 (stereo partly drawn) | inactive | –
O=C1Nc2ccc(Cl)cc2[C@@](C#CC2CC2)(C(F)(F)F)O1 | inactive | –
C[C@H]1O[C@@H](O[C@H]2[C@@H](O)C[C@H](O[C@H]3[C@@H](O)C[C@H](O[C@H]4CC[C@@]5(C)[C@H](CC[C@@H]6[C@@H]5C[C@@H](O)[C@]5(C)[C@@H](C7=CC(=O)OC7)CC[C@]65O)C4)O[C@@H]3C)O[C@@H]2C)C[C@H](O)[C@@H]1O | inactive | –
CC1=C(/C=C/C(C)=C/C=C/C(C)=C\C=O)C(C)(C)CCC1 | inactive | –
CC(C)(C)CC(C)(C)c1ccccc1O | inactive | –
CN(C)CCCN1c2ccccc2CCc2ccccc21 | inactive | –
NC1(c2ccc(-c3nc4ccn5c(=O)[nH]nc5c4cc3-c3ccccc3)cc2)CCC1 | inactive | –

assay: qHTS assay to test for compound auto fluorescence at 590 nm (red) in HEK293 cell free culture (AID 720683); conditions: cell-free medium autofluorescence, Ex540/Em590 red; series mostly up to 91.3 µM
How it was run: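 Tox21 10K library compounds were pinned into cell-free DMEM with 10% FBS and fluorescence was read at excitation 540 nm. Activity is expressed as Rose Bengal sodium equivalency.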

Compound | Potency | fluorescence, % of fluorescent control
C=C(c1ccc(C(=O)O)cc1)c1cc2c(cc1C)C(C)(C)CCC2(C)C | inactive | –
CN1[C@@H]2CC[C@@H]1CC(OC(=O)C(CO)c1ccccc1)C2 (stereo partly drawn) | inactive | –
CN(C)c1ccc(N=Nc2ccccc2C(=O)O)cc1 | inactive | –
O=C1c2c(O)ccc(O)c2C(=O)c2c(NCCNCCO)ccc(NCCNCCO)c21 | – | -0.213% [at 18.6 µM]
CCCCOc1ccc(C(=O)CCN2CCCCC2)cc1 | – | -0.0248% [at 18.6 µM]
Cc1c(-c2ccc(O)cc2)n(Cc2ccc(OCCN3CCCCCC3)cc2)c2ccc(O)cc12 | inactive | –
c1cc(OCC2CO2)cc(OCC2CO2)c1 (stereo not drawn) | inactive | –
Cc1cc2c(C(C)C)c(O)c(O)c(C=O)c2c(O)c1-c1c(C)cc2c(C(C)C)c(O)c(O)c(C=O)c2c1O | inactive | –
C=C[C@](C)(O)CC[C@@H]1[C@@]2(C)CCCC(C)(C)[C@@H]2CC[C@@]1(C)O | inactive | –
CC(=O)OC(OC(C)=O)c1ccc([N+](=O)[O-])o1 | inactive | –
CC=O | inactive | –
Cc1cc(Nc2ccc(O)cc2)ccc1N | inactive | –
CCCCCCOc1cc(C)c(O)c(C)c1C | inactive | –
NC(=O)c1nc(-c2cccc(-c3cc(F)ccc3OCC(F)(F)C(F)(F)F)c2)n[nH]1 | inactive | –
COC(=O)[C@]1(C)CCC[C@@]2(C)[C@H]1CC=C1C=C(C(C)C)CC[C@@H]12 | inactive | –
O=C1NC2CCCCN2C12CCN(CCCN1c3ccccc3CCc3ccc(Cl)cc31)CC2 (stereo not drawn) | inactive | –
SCCCCCCCCS | inactive | –
NC(=O)C(=O)N/N=C/c1ccc([N+](=O)[O-])o1 | inactive | –
C[C@]12CC[C@H]3C(=CCc4cc(O)ccc43)[C@@H]1CCC2=O | inactive | –
CN1[C@@H]2CC[C@H]1CC(OC(=O)C(CO)c1ccccc1)C2 (stereo partly drawn) | inactive | –
O=C1Nc2ccc(Cl)cc2[C@@](C#CC2CC2)(C(F)(F)F)O1 | inactive | –
C[C@H]1O[C@@H](O[C@H]2[C@@H](O)C[C@H](O[C@H]3[C@@H](O)C[C@H](O[C@H]4CC[C@@]5(C)[C@H](CC[C@@H]6[C@@H]5C[C@@H](O)[C@]5(C)[C@@H](C7=CC(=O)OC7)CC[C@]65O)C4)O[C@@H]3C)O[C@@H]2C)C[C@H](O)[C@@H]1O | inactive | –
CC1=C(/C=C/C(C)=C/C=C/C(C)=C\C=O)C(C)(C)CCC1 | inactive | –
CC(C)(C)CC(C)(C)c1ccccc1O | inactive | –
CN(C)CCCN1c2ccccc2CCc2ccccc21 | inactive | –
NC1(c2ccc(-c3nc4ccn5c(=O)[nH]nc5c4cc3-c3ccccc3)cc2)CCC1 | inactive | –
